MEKK2 mut-MEK5 = MEK5 binding signal on mutant MEKK2 PB1, primary screen, biochemical, multiplex bead flow cytometry, Alexa488-MEK5; AID 1530, 2009; percent response, % at 10 µM; 290,000 compounds, 0.35% hits; Alexa488-MEK5 binding to MEKK2 mutant; in the data active = percent response above about 24%, passing the limit was not always enough
MEKK3 PB1 HTS = modulators of MEKK3-MEK5 PB1 binding, primary screen, biochemical, wildtype MEKK3, multiplex bead flow cytometry, Alexa488-MEK5. 290,000 compounds, 1.4% hits. bead-based flow cytometry, Alexa488-MEK5 binding to MEKK3; actives lie on both sides; 0 = blocked by unlabeled MEK5, 100 = vehicle. binding response (% of control), % at 10 µM. Mitogen-activated protein kinase kinase kinase 3 (Homo sapiens), Q99759;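 active = binding response more than 3 SD above or below the average of its plate-row segment, actives on both sides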;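 also: Alexa488 bead fluorescence after subtracting the streptavidin-only scavenger bead signal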
Target sequence (Q99759 whole entry, looked up): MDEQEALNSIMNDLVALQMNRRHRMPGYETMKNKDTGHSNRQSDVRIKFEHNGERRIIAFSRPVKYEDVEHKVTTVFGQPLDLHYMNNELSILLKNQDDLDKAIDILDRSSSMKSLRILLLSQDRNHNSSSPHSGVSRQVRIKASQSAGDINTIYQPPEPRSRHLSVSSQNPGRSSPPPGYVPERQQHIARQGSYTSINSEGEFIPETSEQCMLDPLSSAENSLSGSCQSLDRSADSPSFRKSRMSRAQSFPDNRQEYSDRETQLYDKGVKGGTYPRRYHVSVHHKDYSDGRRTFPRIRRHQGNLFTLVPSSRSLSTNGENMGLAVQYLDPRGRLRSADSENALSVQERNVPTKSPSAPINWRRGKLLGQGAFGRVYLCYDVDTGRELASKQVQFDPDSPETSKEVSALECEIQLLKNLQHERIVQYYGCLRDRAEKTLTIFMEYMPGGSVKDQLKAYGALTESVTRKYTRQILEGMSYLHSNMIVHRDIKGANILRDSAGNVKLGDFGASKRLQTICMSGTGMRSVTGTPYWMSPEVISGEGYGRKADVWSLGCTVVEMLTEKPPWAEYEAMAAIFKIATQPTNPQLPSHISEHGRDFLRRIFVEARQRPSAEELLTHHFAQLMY
GRK2 aptamer HTS = compounds blocking aptamer binding on GRK2 – biochemical, human GRK2, bead flow cytometry, HTS, primary screen; Beta-adrenergic receptor kinase 1 (Homo sapiens), P25098; FAM-aptamer displacement from GRK2; inhibition of aptamer binding, % at 10 µM; 330,000 compounds, 0.59% hits; AID 488847, 2010;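 active = inhibition of aptamer binding above 40%, roughly 3 SD of noise, on plates passing a quality check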;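 also: median bead fluorescence of bound FAM aptamer so fluorescent compounds give negative values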
MEKK2wt PB1 HTS = modulators of MEK5 binding to wildtype MEKK2, primary screen, biochemical, multiplex bead flow cytometry, Alexa488-MEK5; binding response (% of control), % at 10 µM; 290,000 compounds, 1.1% hits; Alexa488-MEK5 binding to MEKK2 WT; actives lie on both sides; in the data active = binding response below about 67% or above about 130%
MEKK2wt confirm = modulators of MEK5 binding to wildtype MEKK2, confirmation, biochemical, single concentration, multiplex bead flow cytometry | AID 1892, 2009 | Alexa488-MEK5 binding to MEKK2 WT; actives lie on both sides | binding response (% of control), % at 10 µM | shares compounds with MEKK3 PB1 HTS | 5,900 compounds, 2.4% hits; in the data active = binding response below about 16% or above about 210%; inactive = in between
MEKK2mut confirm = mutant MEKK2 PB1-MEK5 binding signal retest – biochemical, single concentration, multiplex bead flow cytometry, confirmation; 5,900 compounds, 2% hits; shares compounds with MEKK3 PB1 HTS; percent response, % at 10 µM; Alexa488-MEK5 binding to MEKK2 mutant; in the data active = percent response mostly above about 71%, no sharp cut-off; inactive = mostly below about 38%;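 also: higher means compound restores mutant binding toward wildtype level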
MEKK3-MEK5 inh = MEKK3 wild-type PB1 binding to MEK5, inhibitors, confirmation, biochemical, bead multiplex flow cytometry, single concentration, wildtype. shares compounds with MEKK3 PB1 HTS. Alexa488-MEK5 binding to MEKK3; hits give low values. binding response (% of control), % at 10 µM. 5,900 compounds, 1.8% hits;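 active = binding response below 72% of control, or above a set upper limit, though filed actives all read lower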;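 also: lower values mean stronger disruption of MEK5 binding to MEKK3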
Hits are given with their value; n = inactive; x = not tested or not shown; [ ] = another dose, or the depositor's remark. Sampled rows, rich in hits. Any-hit rate of the full collection: about 2.5%.

SMILES	MEKK2 mut-MEK5	MEKK3 PB1 HTS	GRK2 aptamer HTS	MEKK2wt PB1 HTS	MEKK2wt confirm	MEKK2mut confirm	MEKK3-MEK5 inh
CC(C)(C)c1ccc(C(=O)N/N=C2\C3CN4CCN(C3)CC2(c2ccccc2)C4)cc1	n	132	n	n	n	n	n
O=C(OCC(=O)N1CCN(C(=O)c2ccco2)CC1)c1ccc(Cl)cc1	x	x	n	x	x	x	x
CCC(=O)N1CCc2cc(Br)cc(S(=O)(=O)NCCN3CCCCC3C)c21 (stereo not drawn)	n	n	n	n	x	x	x
CN(C)CCCNC(=O)c1ccccn1	n	n	n	n	x	x	x
COc1ccc(CCNC(=O)CSc2nc(C)nc3sccc23)cc1OC	n	n	n	n	x	x	x
O=C(NCc1ccco1)c1ccc(S(=O)(=O)N2CCCCC2)cc1	n	130	n	n	n	n	n
COc1ccccc1NC(=O)OC(C)c1ccc(Cl)cc1 (stereo not drawn)	n	n	n	n	x	x	x
Cc1ccc(C)c(NC(=O)C(=O)NCCc2c[nH]c3ccccc23)c1	n	34[inhibitor]	n	35[inhibitor]	n	n	n
COc1ccc(NC(=O)/C(C#N)=C\c2ccc(N3CCOCC3)o2)cc1	n	n	n	n	x	x	x
CCOc1ccccc1NC(=O)c1cnc(NS(=O)(=O)c2ccccc2)nc1	n	n	n	n	x	x	x
CCCOP(=O)(c1ccccc1)c1ccccc1	n	141	n	n	n	n	n
O=C(c1ccco1)c1cn(CC(=O)N2CCCCCC2)c2ccccc12	n	n	n	n	x	x	x
C[C@@H]1C[C@H]2[C@@H]3CCC4=CC(=O)C=C[C@]4(C)[C@@]3(F)[C@@H](O)C[C@]2(C)[C@H]1C(=O)CO	n	122.0	n	n	n	n	n
CCCCCCCCC[n+]1cccc2c3ccccc3ccc21	n	n	n	135	n	n	n
COC(=O)c1c(-c2ccc(C(C)(C)C)cc2)csc1NC(=O)C1C2CCC(O2)C1C(=O)O (stereo not drawn)	n	75[inhibitor]	n	n	n	n	n
Cc1cc(C)c(CN2CCN(C(=O)Cn3cnc4c(NCc5ccccc5)ncnc43)CC2)c(C)c1	x	x	n	x	x	x	x
COc1cccc(Nc2ccc(Nc3cccc(OC)c3)nn2)c1	76.0	n	n	172.0	n	n	n
COc1ccc(-c2nn(-c3ccccc3)cc2/C=N/N=C(N)N)cc1OC	n	n	n	148	n	n	n
Cc1cc(C)c2sc(N(CCCN(C)C)C(=O)CN3C(=O)c4ccccc4C3=O)nc2c1	82	70[inhibitor]	n	321	n	n	n
C=CCNC(=O)c1ccc2nc(-c3ccccc3)c(-c3ccccc3)nc2c1	n	n	n	n	x	x	x
CCCCC1=C([O-])C2N=CC=CC2=[N+](c2ccccn2)C1=O (stereo not drawn)	n	138	n	n	n	n	n
Cc1ccc(Nc2c(-c3ccccc3O)nc3ncccn23)cc1	n	130.0	n	n	n	n	n
COc1ccc(C)cc1Nc1n[n+](-c2ccccc2)c(-c2ccc(NC(C)=O)cc2)s1	n	n	n	142.0	n	n	n
CCCc1ccc(OCc2ccc(C(=O)N/N=C/c3cccnc3)o2)cc1	n	n	n	n	x	x	x
Cc1ccc(-n2[nH]c(C)c(C=Nc3ccc(S(=O)(=O)Nc4nccs4)cc3)c2=O)cc1	n	n	n	n	x	x	x
SMILES	MEKK2 mut-MEK5	MEKK3 PB1 HTS	GRK2 aptamer HTS	MEKK2wt PB1 HTS	MEKK2wt confirm	MEKK2mut confirm	MEKK3-MEK5 inh
Cc1ccccc1NC(=S)NCc1ccc2c(c1)cc(C)n2C	n	74[inhibitor]	n	61[inhibitor]	n	n	n
CC[n+]1c(/C=C/C=C/N(C(C)=O)c2ccccc2)sc2ccccc21	n	2.0[inhibitor]	n	x	13[inhibitor]	n	n
CC12CCC(C(=O)N/N=C/c3ccc(O)cc3O)(OC1=O)C2(C)C (stereo not drawn)	n	n	n	n	x	x	x
O=CNCC(=O)NC1CCCCCC1	n	79[inhibitor]	n	n	n	n	n
Cc1ccc(C2=CSC3=NS(=O)(=O)CCN23)cc1	n	n	n	n	x	x	x
O=C1NNC(c2ccccc2)=N/C1=C\c1ccco1	n	n	n	44[inhibitor]	n	n	n
CC1CCCC(NC(=O)c2nn(C)c3c2CS(=O)(=O)c2ccccc2-3)C1C (stereo not drawn)	n	n	n	n	x	x	x
C[N+]1(CCC(=O)c2ccccc2)CCCCC1	n	2.0[inhibitor]	n	2.0[inhibitor]	n	n	n
